Bioassay records (PubChem)
Compounds with a hit are over-represented: about 5.5% of the library has one in this group of screens.
Six1-Eya2 blk: Six1/Eya2 interaction inhibition; Q15475+O00167; AlphaScreen GST-Six1/His-Eya2 binding, biochemical; active compounds read low; activity change, % (concentration not given with the values); 0.56% of 360,000 active; in the data active = activity change below about -65%; inconclusive = mostly about -30% to -63%; note: % is set by controls: 0 for no effect and ±100 for the full control effect
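AlphaScreen luminescence read after one hour at 37 °C in darkness. Pin-transferred compounds met GST-Six1 and His-Eya2 protein (5X stock 250 nM/500 nM) plus glutathione donor and Ni-chelate acceptor beads (5X, 50 ug/mL).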
CBFb-RUNX1 inh: blocks binding between human CBF-beta and RUNX1 | AlphaScreen CBFb-His/RUNX1-biotin binding, biochemical | Potency, µM (doses to about 59.8 µM), inactives show at the top dose activity, negative = inhibition, actives largely listed as inhibitors | 230,000 tested, under 10 active; note: % of control where 0% means no effect
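Interaction loss through any mechanism counts as activity. Pre-formed complex of His-CBF-beta and biotin-RUNX1 (30 nM apiece) is incubated with compound 15 min, then with 50 ng nickel and 50 ng streptavidin beads for 90 min before AlphaScreen detection.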
Gal4-VP16 FLuc: Gal4-VP16 reporter inhibition counter-screen; Drosophila S2 Gal4-VP16 UAS-luciferase, luminescence, 20 h; Potency, µM (highest dose often 53.6 µM), without a hit: at the top dose activity, negative = inhibition, actives largely listed as inhibitors; 3.5% of 310,000 active; AID 2546;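 note: Gal4-VP16 expression switched on by copper sulfate through the metallothionein promoter; potency is the fitted concentration of half-maximal effect; % is set by controls: 0 for no effect and ±100 for the full control effect; nearly all actives have a fitted effect of over 50% in size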
RORg inh: ROR gamma (mouse) transcription inhibition | Potency, µM (highest dose often 53.6 µM), inactives show at the highest dose activity change, negative = inhibition, usual class: inhibitors | 5.4% of 310,000 active | Drosophila S2 Gal4-RORgamma UAS-luciferase reporter, 20 h | P51450; note: potency is the fitted concentration of half-maximal effect; % is set by controls: 0 for no effect and ±100 for the full control effect; nearly all actives have a fitted effect of over 60% in size
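Stable Schneider cell line, Gal4 DNA-binding domain fused to ROR gamma, UAS-luciferase. Cmpd 1 hr RT → CuSO4 700 uM final → 20 hr RT → luciferase reagent 10 min → luminescence.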
CtBP-E1A blk: inhibitors of CtBP/E1A interaction; activity change, % (concentration not given with the values); AlphaScreen GST-E1A/His-CtBP binding, 1536-well; active compounds read low; 0.49% of 340,000 active; AID 651724; in the data active = activity change below about -65%; inconclusive = mostly about -30% to -63%; note: % is set by controls: 0 for no effect and ±100 for the full control effect
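AlphaScreen with 125 nM GST-E1A and 125 nM His-CtBP (5X stocks) in Tris pH 8.0, 300 mM NaCl, BSA, Tween 20, TCEP. Compounds preincubated 2 h at 37 deg C, then glutathione donor/nickel acceptor beads added for 1 h at 37 deg C in dark.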
MBNL1 CUG block: blocks human MBNL1 binding to CUG repeat RNA; Q9NR56; TR-FRET MBNL1-His/biotin-(CUG)12 binding, 665/545 ratio; Potency, µM (top dose mostly 57.5 µM), for inactives: top-dose activity change, negative = inhibition, hits mostly inhibitors; 0.036% of 280,000 active; active = well fitted inhibition curve with a large enough effect in the signal ratio, with a control signal flat, not every such curve was filed as active; inconclusive = small, poorly fitted or top-dose-only effect, or effect the other way, or a change in a side signal; inactive = no such curve, though single readings can be large or run the other way; the % refers to the signal ratio; note: potency is the fitted concentration of half-maximal effect; % is set by controls: 0 for no effect and ±100 for the full control effect
Target sequence (Q9NR56 whole entry, looked up): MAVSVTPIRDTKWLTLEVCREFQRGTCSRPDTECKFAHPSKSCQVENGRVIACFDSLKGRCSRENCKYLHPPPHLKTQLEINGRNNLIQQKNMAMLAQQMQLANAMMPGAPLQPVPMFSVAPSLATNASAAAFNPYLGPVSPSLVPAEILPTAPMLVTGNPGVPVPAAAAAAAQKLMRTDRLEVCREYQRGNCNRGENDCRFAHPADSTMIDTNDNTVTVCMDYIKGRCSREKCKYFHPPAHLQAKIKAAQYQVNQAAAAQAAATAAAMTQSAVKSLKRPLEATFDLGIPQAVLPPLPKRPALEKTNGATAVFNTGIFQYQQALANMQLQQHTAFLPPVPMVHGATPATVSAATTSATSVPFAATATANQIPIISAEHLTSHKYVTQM
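TR-FRET between His-tagged MBNL1 and biotin-(CUG)12 RNA, detected with Tb anti-His antibody (0.055 ng/ul) and streptavidin-XL665 (5 nM), 60 min at room temperature. Compounds titrated 92 nM to 58 uM; 665/545 nm ratio normalized to buffer and complex controls.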
* marks the source's active call; other numbers are inactive results; u = inconclusive; x = not tested or not shown; [ ] = another dose, or the depositor's remark. Unless noted, calls come from the whole dose curve; as a rule, active = well fitted curve in the direction sought with a large enough effect; inconclusive = small, poorly fitted or top-dose-only effect, or another doubt; inactive = no such curve, though single readings can be large; an effect the other way counts as inactive or inconclusive.

SMILES | Six1-Eya2 blk | CBFb-RUNX1 inh | Gal4-VP16 FLuc | RORg inh | CtBP-E1A blk | MBNL1 CUG block
COc1ccc(CCNC(=S)NC(=O)c2ccccc2)cc1C | -9 | -9% | u | 10µM* | -8 | 11%
CCCCCOc1ccc(NC(=O)CSc2cccc3cccnc23)cc1 | -92* | -1% | u | u | -95* | 5%
CCNC(=S)/N=C(/Nc1ccccc1)Nc1nc(C)cc(C)n1 | -9 | -15% | 3.2µM* | 0.79µM* | -13 | 2%
COc1ccc(Cl)cc1NC(=S)Nc1ccccc1C | 10 | 2% | u | 11µM* | 3 | -7%
CCOc1c(Cl)cc(CNCc2ccccn2)cc1OC | -20 | -5% | 3% | -15% | -3 | -8%
CCOc1ncccc1C(=O)OCC(=O)Nc1c(C)cc(C)cc1C | -2 | 5% | 4% | -7% | -5 | -2%
N#Cc1cnc(Nc2nc3ccccc3o2)nc1-c1ccccc1 | -2 | -1% | 5µM* | 2.5µM* | -11 | 7%
COc1cc(O)c(C(CC(=O)N2CCCC(C)C2)c2cc(OC)c(OC)c(OC)c2)c(OC)c1 (centres undefined) | 1 | 9% | 5% | -16% | -5 | -12%
O=C(NNc1nc(-c2ccc(F)cc2)cs1)c1ccccc1 | -7 | -21% | u | 5µM* | -1 | -13%
OC(Cc1ccccc1Br)c1ncc(-c2ccc(Cl)cc2)[nH]1 (centres undefined) | -17 | x | x | x | -17 | x
CN1CCN(C(c2ccccn2)c2cc(Cl)c3cccnc3c2O)CC1 (centres undefined) | -89* | u | 5µM* | 1.4µM* | x | 17%
CCCn1c(=S)[nH]c2cc(Cl)ccc21 | -2 | 5% | 18µM* | 5µM* | 5 | 3%
O=c1c(Cl)c(Cl)cnn1-c1ccccc1 | -4 | 5% | 11µM* | 10µM* | 6 | u
C/C(=C\c1ccccc1)C(=O)Nc1nccs1 | 3 | 12% | u | 6.3µM* | -18 | 4%
CC(C)(C)n1nnnc1C(c1ccc(Cl)cc1)N(Cc1cccnc1)Cc1ccco1 (centres undefined) | 2 | -12% | -3% | u | 9 | -17%
COc1cc2c3nnc(-c4ccc(F)cc4)c-3cn(Cc3cccc(F)c3)c2cc1OC | 0 | u | -30% | u | -15 | 8%
CN(C)CC(CCC(CN(C)C)C(=O)c1ccccc1)C(=O)c1ccccc1 (centres undefined) | -15 | 0% | 10µM* | 7.1µM* | 8 | x
COC(=O)c1ccc2nc(NC(=O)C(C)(C)C)sc2c1 | -7 | 5% | 7.1µM* | 2µM* | -10 | -7%
O=C(COC(=O)c1n[nH]c2ccccc12)Nc1cccc(S(=O)(=O)N2CCOCC2)c1 | -2 | -4% | -1%[10 µM] | u | -2 | -1%
COc1cc2ccccc2cc1C(=O)Nc1ccc(Cc2ccncc2)cc1 | -9 | -12% | 2% | 26% | -10 | 16%
COCCCNC(=S)NCCc1ccc(F)cc1 | 7 | 2% | u | 10µM* | x | -4%
CCn1c(-c2cc(Cl)ccc2OC)n[nH]c1=S | 6 | 0% | u | 6.3µM* | 2 | 4%
O=C(N/N=C/c1cccnc1)c1cccc(Cl)c1 | -7 | x | -14% | 5% | 2 | 7%
CC(=O)N(C)c1ccc(NC(=S)NC(=O)/C=C/c2ccco2)cc1 | -7 | x | -29% | 10µM* | 4 | u
C[C@@H]1CCCCCCCCC(=O)OCCN(C(=O)OC(C)(C)C)[C@H](C)CCCCCCCCC(=O)OCCN(C(=O)OC(C)(C)C)[C@H](C)CCCCCCCCC(=O)OCCN1C(=O)OC(C)(C)C | -2 | x | x | x | 3 | x
SMILES | Six1-Eya2 blk | CBFb-RUNX1 inh | Gal4-VP16 FLuc | RORg inh | CtBP-E1A blk | MBNL1 CUG block
CC[C@@H]1Cn2c(c3nc(-c4ccccc4)nc-3n(C)c2=O)N1 | x | 10% | 1% | -31% | x | x
Cc1cccc(C)c1NC(=O)CSc1nc2[nH]c(=O)cc(O)c2s1 | -1 | x | x | x | 0 | x
CCOC(=O)C1CCN(CCC(=O)Nc2cc(C)ccc2C)CC1 | 9 | x | -18% | -10% | 1 | 2%
CCNC(=S)NNC(=O)C(c1ccccc1)c1ccccc1 | -2 | 0% | 11µM* | 3.2µM* | -11 | 11%
CC(/C=C/c1ccc2c(c1)OCO2)=N/NC(=O)c1ccc(C)nc1 | -8 | 0% | 7.9µM* | 7.9µM* | -25 | 19%
Cc1cccc(NC(=S)NC2CCCC2)n1 | -7 | -1% | 2.8µM* | 0.35µM* | x | -2%
CCn1ccc(C(=O)Nc2ncc(C)s2)n1 | 3 | x | u | 11µM* | 1 | -3%
COc1ccc(-c2nnc(-c3ccc(F)cc3)o2)cc1 | 2 | x | 11% | -3% | 9 | -3%
CC(=NNC(=S)N1CCCCC1)c1cccc(C)n1 | -91* | x | x | x | 0 | x
S=C(NCc1ccccc1)N/N=C/c1cccs1 | -3 | x | 0.79µM* | 0.4µM* | x | 13%
O=C(CCc1nc2ccccc2s1)NC1CCOC1=O (centres undefined) | -1 | -21% | 0% | 0% | 2 | -14%
O=C(Nc1ccc2c(c1)OCCO2)c1cccc2nc3ccccc3nc12 | u | u | -20% | -24% | -68* | 14%
CCCCn1cnc2c(c(-c3ccccc3)c(-c3ccccc3)n2Cc2ccco2)c1=N | 2 | -6% | -22% | -42% | 1 | -7%
COc1cc2ccccc2cc1C(=O)Nc1nnc(-c2ccncc2)o1 | -21 | x | 10µM* | 7.1µM* | -3 | 2%
CC(C)(C)c1cc(C(=O)Nc2ccc(F)cc2)n(Cc2ccc(F)cc2)n1 | 11 | 27% | u | 11µM* | x | 3%
CCOc1cc(C(=O)NN2CCOCC2)cc(OCC)c1OCC | 1 | x | -3% | -10% | 13 | -11%
CS(=O)(=O)Nc1ccc(Cc2ccc(NS(C)(=O)=O)cc2)cc1 | 4 | 2% | u | 36% | 4 | -5%
O=C(c1ccccc1)N1CCc2ccccc21 | 1 | 5% | u | -7% | 0 | -1%
O=C(CCl)N(CCc1ccccc1)CCc1ccccc1 | 2 | x | u | u | 1 | -3%
